High-throughput results deposited in PubChem BioAssay by National Center for Advancing Translational Sciences (NCATS).
MCF10A rereplic = induces DNA re-replication in MCF 10a normal breast cells; MCF 10A DNA re-replication, Hoechst nuclear intensity, 48 h; Potency, µM (highest dose often 46.1 µM), for inactives: at the highest dose activity, positive = re-replication, hits mostly activators; actives 2.9% (n = 350,000); AID 624296; also: potency is read from the fitted curve at half-maximal effect; % of control where 0% means no effect; nearly all actives have a fitted effect of over 50% in size
IL1B secr inh = inhibitors of inflammasome signaling (IL-1 beta secretion); activity change, % at 57.5 µM; actives 4.7% (n = 360,000); THP-1 LPS/ATP IL-1B secretion, AlphaLISA, 16 h; active compounds read low; AID 743279; in the data active = activity change below about -50%; inconclusive = mostly about -30% to -49%; also: % is scaled to controls: 0 for no effect and ±100 for the full control effect
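Secreted IL-1B measured by AlphaLISA bead assay after 16 h compound exposure of THP-1 cells; compounds (final up to 57.5 uM) added 1 h before LPS (250 ng/mL) and ATP (1.25 mM) stimulation; lower signal means less secretion.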
SW480 rereplic = induces DNA re-replication in SW480 colon adenocarcinoma cells; SW480 DNA re-replication, Hoechst DNA content imaging, 48 h; Potency, µM (series often up to 46.1 µM), for the others: at the top dose re-replication activation, actives largely listed as activators; actives 1.8% (n = 340,000); AID 624297; also: potency is read from the fitted curve at half-maximal effect; % of control where 0% means no effect; nearly all actives have a fitted effect of over 55% in size
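Cells (250 per well) received 23 nL compound or DMSO by pin tool and were kept 48 hr at 37 C, 5% CO2. Nuclei were then stained with Hoechst for 40 min and scanned for DNA content.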
RORg inh = inhibitors of mouse ROR gamma transcriptional activity; P51450; Drosophila S2 Gal4-RORgamma UAS-luciferase reporter, 20 h; Potency, µM (titrated, usually from 53.6 µM), without a hit: at the highest dose activity change, negative = inhibition, actives largely listed as inhibitors; actives 5.4% (n = 310,000); AID 2551; also: potency is read from the fitted curve at half-maximal effect; % is scaled to controls: 0 for no effect and ±100 for the full control effect; nearly all actives have a fitted effect of over 60% in size
Target sequence (P51450 whole entry, looked up, the tested form may be a part): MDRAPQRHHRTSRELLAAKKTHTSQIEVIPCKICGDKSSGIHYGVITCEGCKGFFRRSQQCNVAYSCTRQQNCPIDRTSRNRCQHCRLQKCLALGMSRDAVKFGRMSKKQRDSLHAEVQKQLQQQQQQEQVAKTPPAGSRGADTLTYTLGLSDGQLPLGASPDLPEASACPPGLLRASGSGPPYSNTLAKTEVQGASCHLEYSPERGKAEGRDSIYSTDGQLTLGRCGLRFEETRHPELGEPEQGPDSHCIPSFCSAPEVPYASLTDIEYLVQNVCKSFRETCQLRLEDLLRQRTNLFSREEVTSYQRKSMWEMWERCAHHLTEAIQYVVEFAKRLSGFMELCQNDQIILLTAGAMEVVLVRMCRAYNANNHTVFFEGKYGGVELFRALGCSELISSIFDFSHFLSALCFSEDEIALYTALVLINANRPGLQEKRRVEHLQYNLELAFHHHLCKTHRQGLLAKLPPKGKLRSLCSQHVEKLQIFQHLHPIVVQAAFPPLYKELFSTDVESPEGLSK
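Schneider cells (Drosophila), stable Gal4 DBD–ROR gamma + UAS-luc; 1 hr cmpd preincubation; Cu2+ induction 700 uM final; 20 hr ambient; luminescence.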
VP16 counter = counter-screen for ROR gamma inhibitors: Gal4-VP16 reporter; actives 3.5% (n = 310,000); Potency, µM (doses to about 53.6 µM), inactives show at the highest dose activity, negative = inhibition, usual class: inhibitors; Drosophila S2 Gal4-VP16 UAS-luciferase, luminescence, 20 h;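 also: Gal4-VP16 expression switched on by copper sulfate through the metallothionein promoter; potency is read from the fitted curve at half-maximal effect; % is scaled to controls: 0 for no effect and ±100 for the full control effect; nearly all actives have a fitted effect of over 50% in size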
The depositor's hits bear a star; i = inactive; ? = inconclusive; / = no result given; ! = not confirmed by another sample; [ ] = dose if it differs, or a comment. Shown are actives, neighbours in structure and some others; about 11% of the full set was active somewhere. Unless noted, calls follow the shape of the dose curve; as a rule, active = well fitted curve in the direction sought with a large enough effect; inconclusive = small, poorly fitted or top-dose-only effect, or another doubt; inactive = no such curve, though single readings can be large; an effect the other way counts as inactive or inconclusive.

SMILES	MCF10A rereplic	IL1B secr inh	SW480 rereplic	RORg inh	VP16 counter
CCCn1c(=N)c(C#N)cc2c(=O)n3ccccc3nc21	224.7%	-4.3	?	0.0%	0.9%
COc1ccc(CCNC(=O)CN2CCN(c3cccc(Cl)c3)CC2)cc1OC	16.2%	-1.5	4.2%	-35.8%	3.6%
COc1ccc(C)cc1NC(=O)CN(C)S(=O)(=O)c1cnc[nH]1	23.1µM*	-4.2	?	5.0%	1.1%
CC(=NNC(=S)N1CCCC1)c1ccccn1	/	77.0	/	/	/
CCC(=O)N(Cc1cc(=O)[nH]c2ccccc12)c1ccccc1	?	11.2	-52.5%	13.0%	-14.0%
O=C(Nc1nonc1-c1ccc(Cl)cc1)c1ccccc1	1.1%[9.22 µM]	-12.1	?	11.2µM*	?
O=C(Cn1nnc(-c2ccc(Cl)cc2)n1)NC(=O)NC1CCCC1	/	56.6	/	/	/
O=C(/C=C\Nc1ccc2c(c1)OCO2)c1ccc2c(c1)OCO2	20.6µM*	-2.7	2.8%	?	?
CCCS(=O)(=O)c1c(S(=O)(=O)CCC)c2c(C)cccn2c1C(=O)OC	20.6µM*	-4.6	?	13.2%	-2.2%
COc1cccc(CNC(=O)C2CCC(CNc3nc(=S)[nH]c4ccccc34)CC2)c1 (configuration not stated)	?	-16.8	0.7%	0.8%	-11.4%
CCN(CC)C(=S)NC(=O)Cc1ccccc1	-3.3%	11.1	4.7%	6.31µM*	?
CC(C)(C)NC(=O)C(c1ccncc1)n1c(=O)c(-c2cc3ccccc3[nH]2)nc2ccccc21 (configuration not stated)	/	-123.1*	/	/	/
CC1(C)OC(=O)C2=C(C[C@@H](CCc3ccccc3)O[C@H]2C2CCCC2)O1	/	-0.2	/	/	/
Cc1cc(C)n(-c2nc(SCCN3CCOCC3)c3c4c(sc3n2)CCCC4)n1	6.2%	23.1	0.3%	/	/
CC1(Cc2ccc(F)cc2)C(=O)Nc2c(Cl)ccc(Cl)c21 (configuration not stated)	/	-58.9*	/	/	/
Cc1ccc(C2C3=C(CCCC3=O)N=C3c4ccccc4C(=O)C32)cc1 (configuration not stated)	-3.6%	-67.6*	-8.2%	-24.2%	2.6%
COC(=O)CN1C(=O)S/C(=C/c2ccc(N3CCCCC3)o2)C1=O	?	-18.8	?	?	5.01µM*
CCCOc1ccc(-c2cc(C(=O)NCC3CCCO3)c3ccccc3n2)cc1 (configuration not stated)	106.0%	?	-18.2%	26.3%	-8.4%
COc1ccc(N/C=C\C(=O)c2ccc3c(c2)OCO3)cc1	17.2%	-6.0	-1.7%	?	?
O=C(CSc1c2c(nc3cc(Cl)ccc13)CCCC2)NCCN1CCOCC1	?	-91.5*	?	3.8%	6.4%
FC(F)(F)c1cc(NC(=S)Nc2ccc3ccccc3c2)cc(C(F)(F)F)c1	/	/	/	?	14.1µM*
COC(=O)c1c(-n2c(C)cc(C=O)c2C)sc2c1CCCC2	3.2%	-63.2*	-20.4%	18.4%	0.1%
C=C1CC[C@H](O)C/C1=C/C=C1\CCC[C@]2(C)[C@@H]([C@H](C)CCCC(C)(C)O)CC[C@@H]12	10.6µM*	/	8.6%	?	11.2µM*!
c1ccc(CN2CCN(C(c3ccccc3)c3ccccc3)CC2)cc1	20.6µM*	4.6	7.7%	-13.5%	-0.9%
Cc1nnc(SCC(=O)Nc2ccc(O)cc2)c2ccccc12	?	-98.5*	?	?	0.7%
SMILES	MCF10A rereplic	IL1B secr inh	SW480 rereplic	RORg inh	VP16 counter
O=C(NNC(=S)Nc1ccc(Br)cc1)c1ccccc1Br	13.5%	i	?	?	?
Cc1cc(NC(=O)OC2CCCCC2)ccc1[N+](=O)[O-]	?	-51.2*	7.5%	85.7%	?
CC(C)c1ccc(NC(=O)CCc2ccccc2)cc1	8.2µM*	?	?	?	7.7%
O=C(O)C1C2C=CC(C2)C1C(=O)NCCC1=CCCCC1 (configuration not stated)	?	0.0	-3.0%	-3.2%	1.3%
CC(=O)Nc1ccc(C2=NNC(=NCC3CCCO3)SC2)cc1 (configuration not stated)	-3.1%	4.9	/	?	-3.0%
O=C(Nc1cccc2ccccc12)N(CCO)C1CCS(=O)(=O)C1 (configuration not stated)	-8.4%	-14.4	?	-6.8%	1.1%
CCOc1ccc(C(C)=O)cc1N1C(=O)C2C3C=CC(O3)C2C1=O (configuration not stated)	?	-10.2	?	6.31µM*	6.31µM*
CC(=O)C1=NN(c2ccccc2)C(c2cccs2)N1c1ccc(N(C)C)cc1 (configuration not stated)	?	-71.5*	?	-21.9%	?
CCCCCCNCc1ccc(Br)cc1	?	-56.1*	-5.2%	-15.9%	0.8%
Cc1cccc(NC(=O)CSc2cccc3cccnc23)c1	1.6%	46.9	?	?	?
CCOc1ccc(CC(=O)Nc2ccc(S(=O)(=O)N3CCCC3)cc2)cc1	6.4%	11.2	12.9%	9.5%	-3.3%
CCOC(=O)c1sc2nc(C)nc(N3CCCCC3C)c2c1C (configuration not stated)	17.8µM*	30.3	3.9%	-9.9%	4.2%
CCn1cc(CN2CCC(n3nccc3NC(=O)c3ccc4c(c3)OCO4)CC2)c(C)n1	7.8%	-0.6	3.8%	0.7%	?
COc1cc(CC(=O)N2CCN(S(=O)(=O)c3ccc(C(C)C)cc3)CC2)cc(OC)c1OC	/	-11.0	/	/	/
N#Cc1c(NC(=O)C2CC(c3ccccc3Cl)=NO2)sc2c1CCC2 (configuration not stated)	20.6µM*	-8.9	-1.9%	15.8%	2.7%
CC1(C(=O)NS(=O)(=O)C2CC2)CCCN(C(=O)c2ccc(F)cc2Cl)C1 (configuration not stated)	/	29.4	/	/	/
CCCCNC(=O)C1C(c2ccc(OC)cc2)=Nc2ccccc2N1C(=O)c1ccncc1 (configuration not stated)	/	-8.0	/	/	/
CCCCn1c(N)c(N(CCOC)C(=O)COC(=O)COc2cc(C)ccc2Cl)c(=O)[nH]c1=O	-0.6%	12.3	-1.0%	/	/
COc1ccc(OC)c(N(C(=O)c2snc(C(N)=O)c2N)C(C(=O)NCc2ccccc2)c2ccc(O)cc2)c1 (configuration not stated)	?	-78.8*	15.7%	15.5%	-14.8%
C[C@@H]1CN([C@H](C)CO)C(=O)c2c(c3ccccc3n2C)-c2ccccc2CO[C@H]1CN(C)C(=O)c1cc(Cl)cc(Cl)c1	/	5.9	/	/	/
Cc1ccc(NC(=O)C2(C)CCN2C(=O)Cc2ccc(C(C)C)cc2)cc1 (configuration not stated)	/	32.0	/	/	/
Cc1cc(NC(=O)c2cc([N+](=O)[O-])ccc2Cl)no1	?	?	?	14.3%	-2.2%
O=C(CSc1c2c(nc3cc(Cl)ccc13)CCCC2)NCCCN1CCOCC1	23.1µM*	-100.9*	?	-11.3%	5.6%
